Data on one compound can be found in the supplement of paper PMC10042075.

The structures appear in SMILES notation.

In the experiment the test system is LASCPC-01. Description: cell viability relative to DMSO control (fraction); higher = less growth inhibition (more viable cells). To be noted: 2 µM; 72 h. On the procedure: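 High-throughput single-dose screen in the LASCPC-01 NEPC cell line in 384-well plates. Cells were treated with each compound at 2 µM for 72 h, and viability was read by CellTiter-Glo luminescence. Values are normalised to the DMSO control (compound/DMSO) from three replicates; only the 5-HT-related subset of the 7315-compound library is given.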
The compound `C=C[C@H]1CN2CC[C@@]3(C(=O)Nc4ccccc43)[C@@H]2C[C@@H]1/C(=C\OC)C(=O)OC` [Isocorynoxeine] registered a cell viability of 0.677.
